This note sets out measurements from PubChem BioAssay AID1918969 (ICCB-Longwood Screening Facility, Harvard Medical School, 2023).

Several values for one entry are separate records, joined by “and”; a condition that tells them apart may be missing. Equal values may be shown once. Among all 190,000 compounds or so, about 280 (0.15%) were called active. The list comes from a sample in which actives are over-represented; it also holds similar structures and randomly drawn compounds. Values without a mark were called inactive. Rule as the data show it: active = inhibition above about 27% (passing the limit was not always enough); inactive = the rest.

This assay deals with HCMV UL50-UL53 nuclear egress complex (human cytomegalovirus). In words: HCMV nuclear egress complex disruptors – biochemical, HTRF (AID 1918969). The note with it: HTRF UL50-UL53 interaction, normalized percent inhibition; hits give high values; concentration not given here.
With `CCCC1O[C@@H]2CC3C4CCC5=CC(=O)C=CC5(C)C4[C@@H](O)CC3(C)[C@]2(C(=O)CO)O1` (stereo partly drawn), the inhibition was -70.7%.
The result for `C#CCn1c(O)c(N=NC(=O)c2cc(OC)c(OC)c(OC)c2)c2ccccc21` reads -43.6%; that for `CCc1ccccc1N1CC(c2nc3ccccc3n2CCCCOc2ccccc2)CC1=O` (stereo not drawn), 74.6% (active); that for `COc1nc(N)c(C#N)c(-c2ccccc2)c1C#N`, 5.4%.
Regarding `CC(NC(=O)NCc1ccccc1)c1nc(-c2ccncc2)n[nH]1` (stereo not drawn), the inhibition was 8.4%.
The result for `Cc1cccc(NC(c2ccccn2)c2ccc3cccnc3c2O)n1` (stereo not drawn) reads -53.1%; that for `Clc1cccc(-c2cc(-c3nc(-c4ccccc4)no3)[nH]n2)c1`, -20.2%; that for `CCOc1ccc(/C=C2\SC(=O)N(CCNC(=O)c3c(CC)noc3C)C2=O)cc1OC`, -3.2%.
The result for `N#Cc1cccc(NC(=O)CSc2ncccn2)c1` reads 14.4%.
`CCOc1ccc(NC(=O)CS(=O)(=O)c2cccc3nsnc23)cc1`: the inhibition is -37.5%.
On to `CCCCn1c(SCC(=O)N2CCCC2)nc2cn(C)nc2c1=O`, for which the inhibition was -19.7%.
The result for `CCc1nc2cccnc2n1-c1ccc(CC(=O)N2CCOCC2)cc1` reads -27.2%.
The result for `CCCc1oc2cc(O)ccc2c(=O)c1Oc1ccc(F)cc1` reads 3.5%; that for `Cc1ccc(NC(=O)CCCc2nc3cccnc3n2CCC(C)C)cc1`, -10.6%.
The result for `Cc1cc(C(=O)CSc2ccc(S(=O)(=O)N(C)C)cn2)c(C)n1-c1ncn[nH]1` reads -15%; that for `COc1ccc(-c2cc(C3CC3)nc3sc(C(N)=O)c(N)c23)cc1`, -38.3%; that for `Cn1c(CNC(=O)OC(C)(C)C)nnc1SCc1c(F)cccc1Cl`, -17%.
For `CCOC(=O)C(C(=O)c1ccccc1)C1(O)C(=O)c2ccccc2C1=O` (stereo not drawn), the inhibition is 94.1% (active).
The result for `CCN(CC)S(=O)(=O)c1ccc(N=Nc2c(O)[nH]c(=S)[nH]c2=O)cc1` reads -70.2%; that for `O=C(CN1C(=O)c2ccccc2C1=O)Nc1ccc2c(c1)CCC(=O)N2`, -46%.
The result for `CN(C(=O)CSc1nc(-c2ccccc2)cc(-c2ccco2)c1C#N)c1ccccc1` reads -15.3%; that for `CCn1c(=O)c(=O)n(CC)c2cc(N3CCCCC3)c(NC(=O)c3ccc(Cl)cc3)cc21`, 62.9% (active).
For `Cc1c(C(=O)O)sc2ncnc(N3CCN(c4ccccn4)CC3)c12`, the inhibition is -8.6%.
On to `O=C(NN1C(=O)/C(=C/c2ccc(-c3ccc([N+](=O)[O-])cc3)o2)SC1=S)c1ccccc1[N+](=O)[O-]`, for which the inhibition is -1.8%.
The result for `Cc1ccc(C)c2c1NC(c1ccc(Br)cc1)C1CC=CC21` (stereo not drawn) reads -3.3%; that for `COc1ccccc1N1CCN(C(=O)Cc2csc(NC(=O)Nc3ccccc3)n2)CC1`, -7.3%.
The result for `O=C(O)CCCOc1ccc(Cl)cc1` reads -22.4%; that for `CCC(Sc1nc2ncccc2o1)C(=O)N(Cc1ccccc1)C(C)C` (stereo not drawn), -29.3%.
`CC1CCN(C(=O)c2cn(C)cc3c(=O)n(-c4ccccc4)nc2-3)CC1`: the inhibition is -66.2%.
As to `CCOC(=O)C1=C(C)N(c2ccc(OC)cc2)C(=O)/C1=C\c1ccco1`, the inhibition is -53.1%.
For the molecule `CC1(C)CC(=O)C2=C(C1)N(Cc1ccco1)C(=O)C2(NC(=O)c1cccs1)C(F)(F)F` (stereo not drawn), the inhibition was -5.4%.
Regarding `CCOc1cc(C=C2C(=O)NC(=O)NC2=O)ccc1OCCOc1ccc([N+](=O)[O-])cc1`, the inhibition was -8.1%.
The result for `CC1=NOC(=O)C1C(c1cccc(Br)c1)c1c(C)[nH]n(-c2ccccc2)c1=O` (stereo not drawn) reads 59.5% (active); that for `Cn1c2c(c3cc(C4CCCCC4)ccc31)CCCCC2=O`, 1.4%; that for `COC(=O)c1cc(OC(=O)c2cc(OC)cc(OC)c2)cc(C(=O)OC)c1`, 6.8%.
For the molecule `O=C(c1c(F)c(F)c(F)c(F)c1F)N(CCO)Cc1ccccc1`, the inhibition is -6.4%.
The result for `Cn1c(=O)n(C)c2cc(N3CCOCC3)c(NS(=O)(=O)c3ccc4c(c3)CCCC4)cc21` reads -20%; that for `C#CCN1C(=O)C(c2c(-c3ccc(Cl)cc3)[nH]c3c2c(=O)n(C)c(=O)n3C)c2ccccc21` (stereo not drawn), -14.2%.
In the case of `Cn1nccc1-c1nc(-c2cccc(NC(=O)Nc3ccccc3)c2)no1`, the inhibition is -30%.
The result for `Nc1nc(Nc2ccccc2)sc1C(=O)c1ccc(Br)cc1` reads -4.3%; that for `CCOc1cc(C=C2C(=O)NC(=O)NC2=O)ccc1OCCOCCOc1ccc(C)cc1`, 45.8% (active); that for `N#CCSc1nnc(-c2ccccc2)c2ccccc12`, -26.2%.
Consider `Cc1c2cnn(CC(=O)NCc3ccco3)c(=O)c2c(C)n1Cc1ccccc1`, for which the inhibition is -1.5%.
Regarding `Cc1ccc(Sc2c(C)[nH]n(-c3ccccc3)c2=O)cc1`, the inhibition is -26%.
The result for `NC(=O)c1ccc2c3c(cccc13)CC2` reads -30.8%; that for `O=C(Nc1ccc2sccc2c1)C1CC1`, -0.1%.
The result for `N#CC(=C=[N-])c1nc2ccccc2nc1-[n+]1cccc(NC(=O)c2ccc(Br)o2)c1` reads -17.4%.
Regarding `CCOC(=O)/C(C#N)=C/Nc1ccccc1`, the inhibition was -4.4%.
The result for `COc1cc(OC)cc(C(=O)N2N=C(c3c(-c4ccccc4)c4cc(Br)ccc4[nH]c3=O)CC2c2ccco2)c1` (stereo not drawn) reads 0.4%; that for `O=C(NC1CCCC1)c1ccc(N2CCOc3ccccc32)s1`, 42.2% (active).
The result for `O=C(NCc1cc2ccccc2s1)c1ccc(N2CCOCC2)nc1` reads -4.6%; that for `Cc1ccc(C)c(NC(=O)Cc2coc3ccc(C)cc23)c1`, -31.3%; that for `CCn1c(=O)c(=O)n(CC)c2cc(N3CCCCC3)c(NC(=O)c3cccc(F)c3)cc21`, -3.5%.
As to `CCN(C(=O)CSc1nnc(CN(c2ccc(F)cc2)S(C)(=O)=O)n1C)c1ccccc1`, the inhibition is -23.6%.
The result for `CCc1nn(CC(=O)NCC2CCCO2)c(=O)c2cc3ccccc3n12` (stereo not drawn) reads -52.3%; that for `O=C(COc1ccc(-c2nc(-c3ccccc3)no2)cc1)N1CCCC1`, -28.2%.
With `CCN(CC)c1ccc2cc(-c3csc(-c4nc(-c5cc6ccc(N(CC)CC)cc6oc5=O)cs4)n3)c(=O)oc2c1`, the inhibition is -0.5%.
The result for `CC1=Nc2c(ccc3cccnc23)C1(C)C` reads -24.6%; that for `CC(C)CN(CC(C)C)C(=O)CCN1C(=O)c2ccccc2C1=O`, -21.3%; that for `CC(C)CCNC(=O)C1(C)Cn2c(cc3ccccc32)C(=O)N1C1CC1` (stereo not drawn), -9.6%.
The result for `CC(Nc1nc(N2CCCC2)nc2ccccc12)c1ccccc1` (stereo not drawn) reads 38.8% and -22.4%.
The result for `Cn1c(CCc2ccc(NC(=O)CN3C(=O)COc4ccccc43)cc2)nc2ccccc21` reads -5.5%.
For the molecule `COc1ccc(OCC(=O)N2N=C(c3ccc(Cl)cc3)CC2c2ccco2)cc1` (stereo not drawn), the inhibition is -31.7%.
The result for `COc1ccc(OCCCn2c(C3CC(=O)N(c4ccc(F)cc4)C3)nc3ccccc32)cc1` (stereo not drawn) reads -4.1%; that for `COc1ccc(N(Cc2nc3ccccc3s2)S(=O)(=O)c2cccs2)cc1`, -24.9%; that for `CCn1c(=O)c(=O)n(CC)c2cc(N3CCCCC3)c(NC(=O)c3ccccc3)cc21`, -23.2%.
The result for `NS(=O)(=O)c1ccc(NC(=O)c2cc(-c3ccc4c(c3)OCO4)nc3ccccc23)cc1` reads -4.6%.
Consider `COc1ccc(NC(=O)CN2C(=O)C(C)(C)c3ccccc32)cc1`, for which the inhibition is -13.1%.
The result for `CCOC(=O)c1cccc(NC(=O)c2ccc(CN3CC(=O)N4CSCC4C3=O)cc2)c1` (stereo not drawn) reads -6.4%.
With `O=C(NCN1CCN(CNC(=O)c2ccccc2)CC1)c1ccccc1`, the inhibition is -42.2%.
The result for `O=S(=O)(NCCc1ccccn1)c1cc(Cl)cc(Cl)c1O` reads -28.9%; that for `Cc1ccc(NC(=O)c2sc3ncnc(N4CCN(C)CC4)c3c2C)cc1F`, -16.4%; that for `COC(=O)c1sccc1NC(=O)c1cc(=O)n2c(nc3cc(C)c(C)cc32)s1`, -30.2%.
The result for `CCOCCCNC(=O)N1Cc2c(sc3c2CCCC3)-n2cccc2C1c1ccc(N(C)C)cc1` (stereo not drawn) reads -33.4%; that for `CC(C)(Oc1ccc(Cl)cc1)C(=O)OCCN1CCCC1=O`, 16.4%.
The result for `O=C(CC1=NS(=O)(=O)c2ccccc2N1)N1CCN(C(c2ccccc2)c2ccccc2)CC1` reads -9.6%.
`CCN(CC)S(=O)(=O)c1ccc2c(c1)nc(CCC(=O)OCC#N)n2C`: the inhibition is -6%.
Take `N#CCCn1cc(C=NCc2ccccc2)c(-c2cc3ccccc3o2)n1`: the inhibition is -30.5%.
The result for `CCc1nc(-c2cc(S(=O)(=O)N3CCC(C(=O)Nc4cccc(OC)c4)CC3)c(C)s2)no1` reads -7.1%; that for `CCOC(=O)c1c(NC(=O)Cc2ccccc2)sc(C(=O)Nc2cccc(C(F)(F)F)c2)c1C`, 8.1%; that for `CC(=O)N1c2ccc(S(=O)(=O)N3CCN(c4nc5ccccc5n5cccc45)CC3)cc2CC1C` (stereo not drawn), -16.8%.
For `Cc1cc(=O)n2[nH]c(CN(C(=O)CC(C)C)c3ccc(Cl)cc3)nc2n1`, the inhibition is -9.7%.
The result for `CCOc1ccc(N2CC(c3nc4ccccc4n3CCOc3ccc(OC)cc3)CC2=O)cc1` (stereo not drawn) reads -33.2%.
As for `Fc1cccc(Cl)c1CSc1nnc(-c2c[nH]c3ccccc23)o1`, the inhibition was 15.6%.
As to `O=C(Oc1ccccc1)c1cccc(C(=O)Oc2ccccc2)c1F`, the inhibition was -13.9%.
The result for `CC1=C(C(=O)OC2CCCC2)C(c2coc3ccc(C)cc3c2=O)C2=C(CC(c3ccco3)CC2=O)N1` (stereo not drawn) reads -3.1%.
As to `O=C1CN(S(=O)(=O)c2ccc(-c3ccc(=O)[nH]n3)s2)c2ccccc2N1`, the inhibition was -43.4%.
The result for `CCOC(C)=C(C#N)C#N` reads 5.1%; that for `CC12CCOC1N(c1ccccc1)c1ccccc12` (stereo not drawn), -18.7%; that for `CCOC(=O)c1sc2cccc(F)c2c1S(=O)(=O)N1CC=C(c2ccccc2)CC1`, 6.4%.
`CCOC(=O)c1c(C)n(-c2ccc(Cl)cc2)c2ccc(Oc3nccc(Nc4ccccc4)c3C#N)cc12`: the inhibition was -12.5%.
As for `O=C(OCc1nc2ccccc2s1)c1coc2ccccc2c1=O`, the inhibition was 54.6% (active).
In the case of `COc1ccc(NC(=O)CCCSc2nc3sc(C)c(C)c3c(=O)[nH]2)cc1`, the inhibition is -2.2%.
